Anthrax LF inh2: Bacillus anthracis LF protease inhibitors, primary screen, biochemical, multiplex microsphere, MLPCN library. AID 588501, 2011. inhibition, % at 10 µM. hit rate 0.12% among 360,000. multiplex microsphere protease cleavage assay. Lethal factor (Bacillus anthracis), P15917; also: plate controls were buffer without enzyme for full effect and enzyme alone for no effect
Target sequence (P15917 whole entry, looked up): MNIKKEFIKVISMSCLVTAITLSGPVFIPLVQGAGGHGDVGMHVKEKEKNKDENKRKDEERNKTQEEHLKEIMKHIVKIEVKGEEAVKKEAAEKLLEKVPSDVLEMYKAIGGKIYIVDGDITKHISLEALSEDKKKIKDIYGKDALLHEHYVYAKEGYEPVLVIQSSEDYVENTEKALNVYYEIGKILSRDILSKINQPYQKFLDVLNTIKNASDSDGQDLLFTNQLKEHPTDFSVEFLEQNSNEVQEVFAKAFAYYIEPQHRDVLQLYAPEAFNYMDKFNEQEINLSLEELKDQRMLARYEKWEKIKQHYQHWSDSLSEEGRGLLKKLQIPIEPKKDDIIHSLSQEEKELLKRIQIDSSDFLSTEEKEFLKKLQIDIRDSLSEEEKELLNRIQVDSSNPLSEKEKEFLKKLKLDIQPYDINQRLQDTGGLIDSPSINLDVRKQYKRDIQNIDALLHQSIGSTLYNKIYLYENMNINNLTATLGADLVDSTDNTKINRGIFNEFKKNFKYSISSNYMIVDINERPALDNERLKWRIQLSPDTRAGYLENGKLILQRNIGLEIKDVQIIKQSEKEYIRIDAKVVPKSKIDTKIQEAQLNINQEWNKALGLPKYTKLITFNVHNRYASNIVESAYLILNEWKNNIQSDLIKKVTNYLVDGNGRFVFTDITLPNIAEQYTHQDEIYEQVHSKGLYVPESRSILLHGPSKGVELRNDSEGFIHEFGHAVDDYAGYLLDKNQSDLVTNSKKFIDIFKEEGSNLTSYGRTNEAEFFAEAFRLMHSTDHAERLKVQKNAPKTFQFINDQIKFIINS
BoNT A protease: BoNT/A light chain protease inhibitors, primary screen, biochemical, flow cytometry, MLPCN library; Botulinum neurotoxin type A light chain protease (Clostridium botulinum A str. ATCC 3502); multiplex microsphere protease substrate cleavage; inhibition, % at 10 µM; hit rate 0.17% among 360,000; AID 588499, 2011; also: plate controls were buffer without enzyme for full effect and enzyme alone for no effect
BoNT-F LC inh: BoNT/F light chain protease inhibitors, primary screen, biochemical, flow cytometry, MLPCN library; Botulinum neurotoxin type F light chain protease (Clostridium botulinum); Multiplex microsphere protease cleavage assay; inhibition, % at 10 µM; hit rate 0.22% among 360,000; in the data active = inhibition above about 35%, passing the limit was not always enough; inconclusive = no clear call, values can overlap the other calls; also: plate controls were buffer without enzyme for full effect and enzyme alone for no effect
MazEF act: activators of E. coli MazEF toxin-antitoxin RNase, primary screen, biochemical, fluorescence, uHTS | Endoribonuclease toxin MazF (Escherichia coli (strain K12)), P0AE70 | FAM/BHQ RNA-DNA oligo cleavage fluorescence, 5 h | activation, % at 20 µM | hit rate 0.32% among 350,000 | AID 504720, 2011; in the data active = activation above about 50%
Autofluor counter: counter-screen for toxin protease inhibitors: compound fluorescence; compound autofluorescence counterscreen, microsphere flow cytometry; active compounds read high; fluorescence intensity (concentration not given with the values); hit rate 3.1% among 360,000; AID 624483; in the data active = fluorescence intensity above about 16000; inconclusive = no clear call, values can overlap the other calls
Starred values were filed as active, the others as inactive; ? = inconclusive; · = no result shown; ! = not confirmed by another sample. Shown are actives, neighbours in structure and some others; about 3.7% of the full set was active somewhere. Rule as the data show it, unless noted: active = inhibition above about 30%; inconclusive = no clear call, values can overlap the other calls; inactive = below that.

SMILES | Anthrax LF inh2 | BoNT A protease | BoNT-F LC inh | MazEF act | Autofluor counter
CCNC(=O)C1(C)CCN(C(=O)c2ccc(N(C)C)cc2)C1 (centres undefined) | 0 | 0 | -4 | · | 3840
O=C(CNS(=O)(=O)c1ccccc1)Nc1ccccc1Br | -2 | -3 | -12 | -2 | 6808
COc1ccc(C(=O)CC(C(=O)O)c2ccc3c(c2)OCO3)cc1OC (centres undefined) | -4 | -1 | -14 | 8 | 3992
O=C1NCCCC2c3c(cc(Br)c(O)c3Br)OC12N1CCOCC1 (centres undefined) | 4 | 6 | 9 | 3 | 20273*
Cc1cc(C)cc(CC2CC(=O)N(c3ccc4c(c3)OCCO4)C2=O)c1 (centres undefined) | 3 | -1 | -3 | -6 | 6155
CN1C(=O)CC(N2CCN(c3ccc(Cl)c(Cl)c3)CC2)C1=O (centres undefined) | 0 | 0 | 2 | 4 | 16251*
Cc1cccc(CN(C)C)c1OC(=O)N(C)C | -2 | ? | 6 | -5 | 20578*
CCn1c(=O)cc(OCC(=O)Nc2ccc3c(c2)OCCO3)c2ccccc21 | -5 | 1 | 1 | 6 | 19914*
CC1CCCN(Cc2nc3c(c(=O)n(C)c(=O)n3C)n2CC(N)=O)C1 (centres undefined) | -4 | -2 | -4 | 5 | 16667*
O=C1CC(N2CCN(Cc3ccccc3)CC2)C(=O)N1 (centres undefined) | -1 | 1 | 3 | 4 | 2595
O=C1SC(SCc2ccccc2)=N/C1=C\c1ccco1 | -3 | -2 | -4 | 1 | 23038*
CN(Cc1nc2ccccc2n1C)C(=O)c1cccs1 | -6 | -1 | -3 | -1 | 22484*
O=C1/C(=C\c2ccccc2)CCc2c1[nH]c1ccccc21 | -1 | -1 | -3 | -5 | 23509*
O=C(C1c2ccccc2C(=O)N2CCc3ccccc3C12)N1CCC2(CC1)OCCO2 (centres undefined) | 0 | 0 | -1 | -5 | 10446
CCC1(CC)C(=O)NC(=O)NC1=NCCc1c[nH]c2ccccc12 | 0 | -2 | -1 | 2 | 21453*
Cc1ccc(C)c(NC(=O)CN(C)C(=O)c2ccccc2OCc2ccc(Cl)cc2)c1 | 0 | 0 | -2 | -3 | 5931
Cn1c(=O)c(NC2CCCCC2)c2c3c(cccc31)C(=O)c1ccccc1-2 | 23 | 44* | 11 | -495 | 8853
CCOC(=O)C1=C(C)NC2=C(C(=O)C(C(=O)OC)C(C)C2)C1c1ccc(OC)c(O)c1 (centres undefined) | -3 | ? | 0 | 1 | 23122*
CC(C)Nc1nc(NC(C)C)nc(N(C)C(N)=O)n1 | -1 | 2 | 2 | 7 | 19916*
CCC(C)NC(=O)C(Cc1ccccc1)NS(=O)(=O)c1ccc2c(c1)CCC(=O)N2 (centres undefined) | 2 | 2 | -3 | 9 | 6284
COC(=O)C1=C(C)NC2=C(C(=O)CCC2)C1c1ccc(-c2ccsc2C(=O)OC)o1 (centres undefined) | -28 | -7 | ? | 2 | 3713
CC1CCCN(C(=O)CSc2nc3ncccc3[nH]2)C1 (centres undefined) | -2 | 1 | 3 | 3 | 3157
C=C(C)CSc1nc2ncccc2[nH]1 | 1 | 0 | 1 | 5 | 2814
CCOCCCN1C(=O)CN(C2CCCCCC2)C(=O)C1c1ccc(OC)cc1 (centres undefined) | -2 | 1 | 1 | -4 | 19637*
CCOc1ccc(N(CC)S(=O)(=O)c2ccc3c(c2)oc(=O)n3C)cc1 | -5 | -2 | -5 | 0 | 17539*
SMILES | Anthrax LF inh2 | BoNT A protease | BoNT-F LC inh | MazEF act | Autofluor counter
CN1CCN(c2ccc(S(=O)(=O)N3CCOCC3)cc2NC(=O)COc2ccc(C#N)cc2)CC1 | 2 | 0 | 0 | 6 | 3871
Cc1ccc2cc(CN(CC3CCCO3)C(=O)C(C)C)c(=O)[nH]c2c1 (centres undefined) | -1 | -1 | -3 | -8 | 23042*
CCCn1c(SCC(=O)c2cc(OC)ccc2OC)nc2c1c(=O)n(C)c(=O)n2C | -1 | -2 | -2 | 10 | 21330*
CCc1nc(C)cc(N)c1OCc1ccccc1 | -1 | -2 | 1 | 8 | 17332*
COCCNc1nc2cc(-c3ccccc3)sc2c(=O)n1C | -1 | 0 | 6 | · | 3440
O=C(NCc1cccs1)c1ccc2sc([C@H]3C[C@H](O)[C@@H](CO)O3)nc2c1 | -8 | 0 | -7 | · | 3065
CCOc1ccccc1NC(=O)COc1cccc(-n2cnnn2)c1 | -2 | -2 | -4 | 4 | 23672*
Cn1cccc1C(=O)NCC(c1ccco1)N1CCCCC1 (centres undefined) | · | · | · | 0 | ·
O=C(Nc1cccc(Br)c1)c1cc(=O)c2ccccc2o1 | 0 | 0 | 3 | 1 | 4434
O=C1NC[C@H](CCCCN2C[C@H](Cc3ccccc3)N(CCC3CCCCC3)C(=O)C2=O)N(Cc2ccccc2)C1=O | -6 | -1 | -3 | · | 6094
O=c1cc(C(F)(F)F)nc(-c2ccccc2)[nH]1 | -1 | ? | 2 | 0 | 21831*
CCN(CC)c1ccc(C=Nc2cc(C)ccc2C)c(O)c1 | 28 | 72* | 20 | 2 | 2815
CCOC(=O)CNc1c(-c2ccccc2)nc2ccc(Cl)cn12 | 2 | 0 | -6 | -2 | 3693
O=C(Nc1cc(Sc2ccccn2)cc([N+](=O)[O-])c1)c1cccc(Cl)c1 | -2 | 1 | -3 | 76* | 1956
O=C(NCC(c1ccco1)N1CCCC1)c1ccc(S(=O)(=O)Nc2ccc(F)cc2)cc1 (centres undefined) | -3 | 0 | -3 | -16 | 9656
Cc1cc(NC(=O)CSc2nc3sc4c(c3c(=O)n2C)CCCC4)no1 | 1 | -5 | -4 | -20 | 17695*
COc1ccc(N2CCN(C3CC(=O)N(C)C3=O)CC2)cc1 (centres undefined) | -7 | 0 | -1 | -2 | 3102
COc1ccc(Cl)cc1-c1cc(C(=O)Nc2ccc(C)c(NS(C)(=O)=O)c2)[nH]n1 | -7 | 0 | -2 | · | 3432
Cn1nc2c3cc(F)ccc3n(Cc3ccc(F)cc3)cc-2c1=O | 9 | 2 | 12 | 4 | 2988
CCCCn1nnc(NC(=O)Cc2ccc(Cl)cc2)n1 | 1 | 0 | 3 | -16 | 3246
COC(=O)C1(C(=O)OC)C(C(=O)c2ccccc2)C1c1ccccc1 (centres undefined) | -6 | 0 | -7 | 10 | 4052
Cc1nn(CC(O)c2ccccc2)c(C)c1Br (centres undefined) | 0 | -2 | 0 | 3 | 21421*
S=C(NCc1ccc(Cl)cc1)Nc1ccncc1 | 3 | 10 | 21 | 0 | 4230
N#CC1=C(N)C2=C(N3CCCCC3)CCCC2C1(C#N)C#N (centres undefined) | -13 | -3 | -43 | -3 | 3834
Cn1c(C(C(=O)NCC2CCCO2)N(C(=O)Cn2nnc3ccccc32)C2CCCCC2)nc2ccccc21 (centres undefined) | 0 | -2 | -1 | 7 | 21506*
COc1ccc(C(=O)NC(=S)Nc2ccc(Cl)c(C(=O)O)c2)cc1 | 0 | 0 | -7 | 4 | 5384

Source: PubChem
